# According to PubChem BioAssay AID1850 (Southern Research Specialized Biocontainment Screening …, 2009):
# About 1,000 (0.32%) of roughly 310,000 compounds were called active. These entries were drawn from the full list. Measured potencies and affinities stand elsewhere. Unmarked numbers belong to inactive results. No rule for the calls is given here.
# Assay: Inhibition of PhoP regulon, Salmonella typhi GFP reporter cells, confirmation, 4 h (AID 1850);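 also: 0% = induced wells with vehicle and 100% = uninduced wells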
# Conditions: Salmonella Typhi PhoP-promoter GFP reporter, fluorescence, at 50 µM, stronger effect = higher value
row,SMILES,inhibition
1,O=C(N1CCOCC1)N1CCN(S(=O)(=O)N2CCCCC2)CC1,5.81%
2,COc1ccc(NC2CCCN(C(=O)C3=NN(C)C(=O)CC3)C2)cc1OC (configuration not stated),-1.12%
3,Cc1cccc(N2CCN(Cc3nc(-c4cccc(Cl)c4)oc3C)CC2)n1,-3.9%
4,Cc1cc(=O)c2cc(Br)ccc2[nH]1,6.88%
5,Oc1[nH]c2ccc(Br)cc2c1N=Nc1ccc(F)cc1,-81.9%
6,O=C(NCC1CCCO1)c1onc(CSc2ccc(F)c(F)c2)c1C(=O)O (configuration not stated),1.53%
7,C=CCNC(=O)CN1CCC(c2nc3cc(C)c(C)cc3[nH]2)CC1,2.77%
8,O=[N+]([O-])c1ccc(/C=N/N2CCCCC2)cc1,2.58%
9,CCOc1ccc(-c2c(C(=O)N/N=C/c3ccc(OC)cc3)nnn2-c2nonc2N)cc1,-14%
10,O=C(Cc1ccc(Cl)cc1)Nc1ccc(S(=O)(=O)Nc2cnc3ccccc3n2)cc1,-6.63%
11,CC1CCCCC1NC(=O)c1ccc(NS(=O)(=O)c2ccc3[nH]c(=O)[nH]c3c2)cc1 (configuration not stated),0.81%
12,Cc1ccc(NC(=O)c2cc([N+](=O)[O-])ccc2Cl)c(O)c1,4.62%
13,CC(=O)Oc1c(C)cc(Cl)cc1C(=O)Nc1ccc([N+](=O)[O-])cc1Cl,3.87%
14,CC[C@H](C)Cc1cn([C@@H](CCCCN)C(=O)NCCCCCCCCCCC(=O)N2CCNCC2)nn1,1.01%
15,CCOC(=O)N1CCN(C(=O)c2cc(COc3ccc4ncccc4c3)on2)CC1,-2.35%
16,COc1cc(OC)c(OC)cc1CNCCc1ccc(F)cc1,1.12%
17,COc1cccc(CNCCc2cccc(F)c2)c1OC,6.94%
18,CCc1ccc(CNCCc2ccccc2F)cc1,19.3%
19,Fc1ccc(CCNCc2cccc(Cl)c2)cc1,-1.17%
20,Fc1ccc(CNCCc2ccccc2F)cc1,20.1%
21,COc1cc(OC)c(OC)cc1CNCCc1cccc(F)c1,3.05%
22,CCc1ccc(CNCCc2ccc(F)cc2)cc1,7.65%
23,COc1cccc(CNCCc2ccccc2)c1OC,15.4%
24,CCN(c1ccccc1)S(=O)(=O)c1csc(C(N)=O)c1,1.57%
25,O=C(CS(=O)(=O)c1ccc(Cl)cc1)Nc1nnc(-c2cccs2)o1,-4.66%
26,CC(C)C(NC(=O)/C=C/c1cccc([N+](=O)[O-])c1)C(C)C,-9.13%
27,CCOC(=O)N1CCC(NC(=O)c2cnn3c(C(F)(F)F)cc(-c4cccc(OC)c4)nc23)CC1,-1%
